# Experimental data published in PubChem BioAssay (NCATS).
# “And” between values parts separate entries of the source, which are not always exact repeats. Identical values can stand only once. Records with an inconclusive call do not appear. Entries that show only a call come without a potency. The source made the active and inactive calls. Unless noted, calls come from the whole dose curve; as a rule, active = well fitted curve in the direction sought with a large enough effect; inconclusive = small, poorly fitted or top-dose-only effect, or another doubt; inactive = no such curve, though single readings can be large; an effect the other way counts as inactive or inconclusive.
# Tests used:
# [1] = molecular target: Cytochrome P450 2C9 (Homo sapiens) (UniProt P11712); experiment: qHTS Assay for Inhibitors and Substrates of Cytochrome P450 2C9 (AID 883); note: potency is the fitted concentration of half-maximal effect; nearly all actives have a fitted effect of over 60% in size
# Outline: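 A luminogenic readout tracked human CYP2C9 (10nM) converting deoxyluciferin (100uM, at KM) in 25mM KPO4 during 60 min at 37C with regenerated NADPH. Values normalized to 57uM sulphaphenazole as complete inhibition.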
# [2] = molecular target: Bile acid receptor (Homo sapiens) (UniProt Q96RI1); experiment: qHTS assay for small molecule antagonists of farnesoid X receptor signaling (AID 588526; calls by dose curve)
# Outline: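 Concentration-response titrations were fitted to the Hill equation for half-maximal inhibition and maximal response, with data normalised to 50 uM chenodeoxycholic acid and DMSO control wells. Cells: FXR-UAS-bla HEK293T, dialyzed FBS.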
# [3] = molecular target: Glucocorticoid receptor (Homo sapiens) (UniProt P04150); experiment: qHTS assay for small molecule antagonists of glucocorticoid receptor signaling (AID 588533; active = well fitted inhibition curve with a large enough effect in the signal ratio, with a control signal flat, not every such curve was filed as active; the % refers to the signal ratio;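 note: cells stimulated with 2 nM dexamethasone as agonist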)
# Outline: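 Antagonist-mode qHTS: compound titrations added to GRE-bla HeLa cells, then dexamethasone 2 nM final; 18 h, 37 C. CCF4 FRET fluorescence normalized to dexamethasone and DMSO; IC50 from Hill fit.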
# [4] = qHTS assay for small molecule antagonists of peroxisome proliferator-activated receptor delta signaling (AID 588535; active = well fitted inhibition curve with a large enough effect in the signal ratio, with a control signal flat, not every such curve was filed as active; the % refers to the signal ratio;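 for max response: cells co-treated with a PPAR-delta agonist as stimulator during compound exposure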); settings: HEK293T PPARd-UAS-bla, beta-lactamase FRET ratio, 18 h; 460 nm channel
# Outline: (§1)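 Inhibition of PPAR-delta response element-driven beta-lactamase expression is measured in HEK293T cells exposed to a compound titration series for 18 hrs at 37 C. Half-maximal inhibition comes from Hill equation fitting.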
# [5] = molecular target: Peroxisome proliferator-activated receptor delta (Homo sapiens) (UniProt Q03181); experiment: as above
# Outline: as §1
# [6] = qHTS assay for small molecule agonists of retinoid X receptor alpha signaling (AID 588544); settings: HEK293T RXRa-UAS-bla, beta-lactamase reporter, 18 h; 530 nm emission
# [7] = molecular target: Thyroid hormone receptor beta (Homo sapiens) (UniProt P10828); experiment: qHTS assay for small molecule agonists of thyroid hormone receptor beta signaling (AID 588545; calls by dose curve)
# Outline: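 Cells (2500/well) were seeded, incubated 4 hrs at 37 C, dosed with a compound series, incubated 18 hrs, loaded with CCF4 dye for 2 hrs at RT, then read for fluorescence. Data were scaled between DMSO (0%) and 10 nM T3 (100%).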
# [8] = molecular target: Thyroid hormone receptor beta (Homo sapiens) (UniProt P10828); experiment: qHTS assay for small molecule antagonists of thyroid hormone receptor beta signaling (AID 588547; active = well fitted inhibition curve with a large enough effect in the signal ratio, with a control signal flat, not every such curve was filed as active; the % refers to the signal ratio;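 note: cells stimulated with 0.4 nM T3 agonist during compound exposure; series mostly up to about 77 µM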); settings: TR-UAS-bla HEK293, beta-lactamase ratio, antagonist mode, 18 h
# Outline: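 TR-UAS-bla GripTite HEK293 cells in 2% charcoal/dextran FBS medium were preincubated 4 h at 37 C, given compound (0.59 nM to 92 uM) plus 0.4 nM T3 (final) for 18 h, then CCF4 for 2 h at RT; Hill fit gave IC50.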
# [9] = qHTS assay for small molecule activators of the nuclear factor-kappa B (NF-kB) signaling pathway (AID 651749; active = well fitted activation curve with a large enough effect in the signal ratio; the % refers to the signal ratio; note: series mostly up to about 77 µM); settings: NF-kB-bla ME-180 cells, beta-lactamase FRET ratio, 16 h; stronger effect = higher value
# Outline: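 Human ME-180 cervical cells with an NF-kB-bla construct; compounds added via 23 nL pin transfer, DMSO as vehicle; incubation 16 hr. Reporter activity measured by FRET disruption.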
# [10] = qHTS assay for small molecule agonists of the antioxidant response element (ARE) signaling pathway measured by Nrf2-dependant transcriptional activity (AID 720636; active = well fitted curve in the direction sought with a large enough effect in the repeat runs; an effect the other way counts as inactive or inconclusive)
# Outline: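 Nrf2-dependent transcription read as ONE-Glo luciferase signal from ARE-luc HepG2 reporter cells after 16 hr compound treatment at 37 C, 5% CO2, in assay medium with 1% dialyzed FBS.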
# [11] = molecular target: Nuclear receptor subfamily 1 group I member 2 (Rattus norvegicus) (UniProt Q9R1A7); experiment: qHTS assay for small molecule activators of the rat pregnane X receptor (rPXR) signaling pathway (AID 651751; call rule not given here); settings: rPXR reporter cells, luciferase (One-Glo), 24 h
# [12] = qHTS assay for small molecule activators of the human pregnane X receptor (PXR) signaling pathway (AID 720659; call rule not given here)
# [13] = Cell Viability - HUV-EC-C (AID 542);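 note: cells exposed to compound for 40 hours; nearly all actives have a fitted effect of over 35% in size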
# Outline: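 Cells were seeded at 1000 per well and incubated 5 hr at 37 °C before compound addition. After 40 hr at 37 °C, CellTiter-Glo reagent was added for 20 min and luminescence read. AC50 values came from Hill-equation modelling.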
# [14] = Cell Viability - H-4-II-E (AID 543);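 note: cells exposed to compound for 40 hours; nearly all actives have a fitted effect of over 35% in size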
# Outline: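 Cells seeded at 1500 per well and rested 5 hr; compounds added; 40 hr incubation at 37 °C; CellTiter-Glo added, 20 min at room temperature; luminescence read. Hill-equation fits gave AC50.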
# [15] = Cell Viability - SH-SY5Y (AID 544);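 note: cells exposed to compound for 40 hours; nearly all actives have a fitted effect of over 55% in size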
# Outline: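 Cells were plated at 1500 per well and allowed 5 hr at 37 °C. Compounds were added across a concentration range and incubated 40 hr at 37 °C. CellTiter-Glo was added for 20 min at room temperature before luminescence reading.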
# [16] = MultiTox-Fluor Cytotoxicity Assay - LYMP1-001 - Live Cells (AID 947)
# [17] = Cell Viability - LYMP2-020 (AID 986);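 note: series mostly up to about 92 µM; cells exposed to compound for 24 h at 37 °C; nearly all actives have a fitted effect of over 55% in size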
# Outline: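 Seed 2500 cells per well and incubate 5 hr at 37 C. Add compounds at a concentration series and incubate 24 hr at 37 C. Add CellTiter-Glo, wait 30 min at RT, read luminescence, and fit a Hill curve for AC50.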
# [18] = qHTS assay for small molecule disruptors of the mitochondrial membrane potential - 1 hr assay (AID 651754; calls by dose curve; note: nearly all actives have a fitted effect of over 35% in size)
# Outline: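 Loss of mitochondrial potential shifts the cationic dye from red mitochondrial aggregates to green cytoplasmic monomers. Cells (HepG2) are treated with compound for 1 hr before a 30 min dye incubation at 37C.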
# [19] = molecular target: Tumor necrosis factor (Homo sapiens) (UniProt P01375); experiment: qHTS assay to identify small molecules that stimulate Tumor Necrosis Factor-alpha (TNF-alpha) secretion (AID 651757; active = well fitted curve in the direction sought with a large enough effect in the signal ratio; the % refers to the signal ratio)
# Outline: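 Human monocytic THP-1 cells are plated, treated with compound and held at 37 C for 17 hrs. Labeled anti-TNF-alpha antibody mixture is then added; after 3 hr at room temperature, TR-FRET signal reports secreted TNF-alpha.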
# [20] = qHTS assay for small molecule antagonists of the retinoid-related orphan receptor gamma (ROR-gamma) signaling pathway - cell viability counter screen (AID 720652; active = well fitted curve in the direction sought with a large enough effect in the repeat runs; an effect the other way counts as inactive or inconclusive;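 note: CHO reporter cells with doxycycline-induced ROR-gamma expression; series mostly up to about 92 µM; compound exposure lasted 16 hr before ATP read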)
# Outline: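 Steps: seed CHO cells bearing TET-inducible ROR and ROR response element-luciferase; rest 5 hr at 37 C; add compound, then doxycycline; incubate 16 hr; add CellTiter-Glo and read luminescence as ATP-based viability.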
# Glucocorticoid receptor (Homo sapiens), sequence (P04150 whole entry, looked up): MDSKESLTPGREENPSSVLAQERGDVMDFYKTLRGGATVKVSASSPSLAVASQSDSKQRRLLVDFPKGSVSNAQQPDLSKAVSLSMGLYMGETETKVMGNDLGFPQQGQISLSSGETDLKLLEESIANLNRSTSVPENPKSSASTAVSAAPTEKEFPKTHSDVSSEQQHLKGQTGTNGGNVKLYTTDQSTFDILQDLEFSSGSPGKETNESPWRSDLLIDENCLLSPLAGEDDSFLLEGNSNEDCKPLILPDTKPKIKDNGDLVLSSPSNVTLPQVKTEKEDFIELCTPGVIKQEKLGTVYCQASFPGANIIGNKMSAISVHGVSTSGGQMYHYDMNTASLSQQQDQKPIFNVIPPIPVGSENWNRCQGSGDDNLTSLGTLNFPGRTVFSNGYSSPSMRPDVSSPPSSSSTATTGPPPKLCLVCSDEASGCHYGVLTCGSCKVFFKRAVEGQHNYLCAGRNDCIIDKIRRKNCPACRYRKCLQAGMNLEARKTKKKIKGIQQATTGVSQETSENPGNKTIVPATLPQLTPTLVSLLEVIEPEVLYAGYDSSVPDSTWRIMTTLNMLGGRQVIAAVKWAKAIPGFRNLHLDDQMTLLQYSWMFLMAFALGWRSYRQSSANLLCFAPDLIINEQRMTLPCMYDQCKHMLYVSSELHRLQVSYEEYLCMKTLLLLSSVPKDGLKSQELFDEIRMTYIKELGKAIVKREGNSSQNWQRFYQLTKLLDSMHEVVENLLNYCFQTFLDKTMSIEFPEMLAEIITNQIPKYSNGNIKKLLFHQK
# Tumor necrosis factor (Homo sapiens), sequence (P01375 whole entry, looked up): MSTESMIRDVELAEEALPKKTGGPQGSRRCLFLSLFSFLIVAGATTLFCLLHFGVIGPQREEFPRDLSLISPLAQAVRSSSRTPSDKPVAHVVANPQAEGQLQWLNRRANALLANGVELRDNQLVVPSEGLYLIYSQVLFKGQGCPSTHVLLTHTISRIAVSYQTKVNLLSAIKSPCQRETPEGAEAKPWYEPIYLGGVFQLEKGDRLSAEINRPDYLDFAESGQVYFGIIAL
# Peroxisome proliferator-activated receptor delta (Homo sapiens), sequence (Q03181 whole entry, looked up): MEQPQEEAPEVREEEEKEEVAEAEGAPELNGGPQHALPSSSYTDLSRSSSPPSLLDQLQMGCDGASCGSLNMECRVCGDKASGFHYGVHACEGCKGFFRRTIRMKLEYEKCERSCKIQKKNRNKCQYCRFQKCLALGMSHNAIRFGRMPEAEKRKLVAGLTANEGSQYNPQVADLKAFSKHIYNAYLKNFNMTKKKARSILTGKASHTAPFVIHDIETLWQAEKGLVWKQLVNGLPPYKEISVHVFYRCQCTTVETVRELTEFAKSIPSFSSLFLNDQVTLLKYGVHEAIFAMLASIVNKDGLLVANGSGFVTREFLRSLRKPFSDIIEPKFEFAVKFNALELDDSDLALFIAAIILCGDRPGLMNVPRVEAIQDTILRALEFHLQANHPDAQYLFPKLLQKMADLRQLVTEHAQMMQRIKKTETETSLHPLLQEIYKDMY
# Nuclear receptor subfamily 1 group I member 2 (Rattus norvegicus), sequence (Q9R1A7 whole entry, looked up): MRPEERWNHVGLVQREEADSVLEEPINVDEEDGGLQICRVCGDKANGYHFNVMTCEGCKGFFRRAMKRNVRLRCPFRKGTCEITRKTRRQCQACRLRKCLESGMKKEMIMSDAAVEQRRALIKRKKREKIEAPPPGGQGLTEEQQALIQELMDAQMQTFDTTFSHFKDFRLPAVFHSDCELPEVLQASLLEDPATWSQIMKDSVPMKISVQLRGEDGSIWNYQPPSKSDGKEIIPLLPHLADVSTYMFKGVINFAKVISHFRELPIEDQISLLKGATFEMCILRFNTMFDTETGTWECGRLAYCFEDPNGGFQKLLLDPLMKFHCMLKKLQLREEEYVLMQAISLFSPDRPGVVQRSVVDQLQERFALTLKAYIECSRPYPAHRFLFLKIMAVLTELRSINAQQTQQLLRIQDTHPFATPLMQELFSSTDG
# Cytochrome P450 2C9 (Homo sapiens), sequence (P11712 whole entry, looked up): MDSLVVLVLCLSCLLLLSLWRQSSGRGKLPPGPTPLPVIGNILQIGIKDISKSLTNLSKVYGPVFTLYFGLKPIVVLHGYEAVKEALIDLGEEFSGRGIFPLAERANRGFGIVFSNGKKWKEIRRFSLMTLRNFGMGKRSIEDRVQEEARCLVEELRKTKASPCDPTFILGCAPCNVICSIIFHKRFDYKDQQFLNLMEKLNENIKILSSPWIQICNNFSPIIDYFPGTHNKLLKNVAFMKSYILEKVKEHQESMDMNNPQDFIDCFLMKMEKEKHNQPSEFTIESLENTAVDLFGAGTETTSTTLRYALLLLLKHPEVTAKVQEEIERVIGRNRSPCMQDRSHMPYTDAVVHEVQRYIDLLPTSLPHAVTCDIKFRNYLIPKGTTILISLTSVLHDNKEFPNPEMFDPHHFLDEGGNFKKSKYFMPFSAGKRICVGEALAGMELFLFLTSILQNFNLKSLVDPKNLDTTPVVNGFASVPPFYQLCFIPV
# Bile acid receptor (Homo sapiens), sequence (Q96RI1 whole entry, looked up): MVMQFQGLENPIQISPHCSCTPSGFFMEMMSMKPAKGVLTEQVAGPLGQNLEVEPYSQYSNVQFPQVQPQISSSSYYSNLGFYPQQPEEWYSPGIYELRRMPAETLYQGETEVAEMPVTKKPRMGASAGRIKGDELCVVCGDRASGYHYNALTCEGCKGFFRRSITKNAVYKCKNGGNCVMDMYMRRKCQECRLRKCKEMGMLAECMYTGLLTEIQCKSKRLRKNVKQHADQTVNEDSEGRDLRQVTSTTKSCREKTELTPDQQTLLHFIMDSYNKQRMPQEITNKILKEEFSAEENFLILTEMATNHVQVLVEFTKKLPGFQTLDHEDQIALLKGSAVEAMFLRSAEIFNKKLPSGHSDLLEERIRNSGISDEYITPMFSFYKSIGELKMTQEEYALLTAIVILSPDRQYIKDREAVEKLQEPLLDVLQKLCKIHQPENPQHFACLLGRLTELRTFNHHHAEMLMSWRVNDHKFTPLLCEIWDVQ
# Thyroid hormone receptor beta (Homo sapiens), sequence (P10828 whole entry, looked up): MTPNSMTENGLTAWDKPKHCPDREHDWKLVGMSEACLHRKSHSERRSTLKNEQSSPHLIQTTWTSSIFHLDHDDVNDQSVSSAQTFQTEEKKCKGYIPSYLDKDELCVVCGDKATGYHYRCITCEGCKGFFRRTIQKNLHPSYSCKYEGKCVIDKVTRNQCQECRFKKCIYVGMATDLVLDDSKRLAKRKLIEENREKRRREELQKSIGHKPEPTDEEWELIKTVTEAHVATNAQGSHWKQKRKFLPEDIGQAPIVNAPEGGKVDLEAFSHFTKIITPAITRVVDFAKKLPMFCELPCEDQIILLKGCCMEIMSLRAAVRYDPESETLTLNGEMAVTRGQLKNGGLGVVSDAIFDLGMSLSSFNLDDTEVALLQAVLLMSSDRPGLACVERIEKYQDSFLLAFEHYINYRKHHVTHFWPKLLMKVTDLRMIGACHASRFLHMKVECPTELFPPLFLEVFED
smiles,measurement,setting,value
Cn1cc(-c2nc3cnc(N4CCNCC4)nc3n(C3CC3)c2=O)c2ccccc21,Potency,[1],3980 nM (active)
O=c1c(-c2ccccc2)nc2cnc(N3CCOCC3)nc2n1CCc1ccccc1,Potency,[1],7940 nM (active)
COc1cccc(Cn2c(=O)cnc3cnc(Nc4cccc(OC)c4)nc32)c1,Potency,[1],2000 nM (active)
C=CC(C)(CCC=C(C)C)OC(C)=O (configuration not stated),outcome,[2],inactive
same,Potency,[3],inactive
same,max response,[4],-1.31%
same,Potency,[5],inactive
same,max response,[6],-5.34%
same,outcome,[7],inactive
same,activity change % (negative = inhibition),[8],-2.58% (inactive)
same,activation,[9],-0.624% (inactive)
same,Potency,[10],inactive
same,max response,[11],1.82% (inactive)
same,outcome,[12],inactive
COCCn1c(=O)c(-c2cccs2)nc2cnc(N3CCNCC3)nc21,Potency,[1],2000 nM (active)
C=CC(=C)CCC=C(C)C,outcome,[13],inactive
same,Potency,[14],inactive
same,Potency,[15],inactive
same,Potency,[16],inactive
same,Potency,[17],inactive
same,Potency,[3],inactive
same,max response,[4],-12.1%
same,Potency,[5],inactive
same,max response,[6],1.9%
same,activity change % (negative = inhibition),[8],9.36% (inactive)
same,activation,[9],-0.615% (inactive)
same,Potency,[18],inactive
same,outcome,[19],inactive
same,Potency,[10],inactive
same,Potency,[20],inactive
same,max response,[11],2.22% (inactive)
same,outcome,[12],inactive
O=C(O)c1ccccc1,outcome,[13],inactive
same,Potency,[14],inactive
same,Potency,[15],inactive
same,Potency,[16],inactive
same,max response,[6],-9.66%
same,outcome,[19],inactive
same,Potency,[10],inactive
same,Potency,[20],inactive
same,max response,[11],-2.75% (inactive)
same,outcome,[12],inactive
CCCCCCCCCCCCCC(=O)O,outcome,[13],inactive
same,Potency,[14],inactive
same,Potency,[15],inactive
same,outcome,[2],inactive
same,Potency,[3],inactive
same,max response,[6],12.8% and -5.45%
same,outcome,[7],inactive
same,activity change % (negative = inhibition),[8],8.19% (inactive) and 13.5% (inactive)
same,Potency,[18],inactive
same,outcome,[19],inactive
same,Potency,[10],inactive
same,Potency,[20],inactive
same,max response,[11],-0.081% (inactive) and -5.28% (inactive)
same,outcome,[12],inactive
COc1ccc(/C=C/c2cc(OC)cc(=O)o2)cc1,Potency,[14],inactive
same,Potency,[16],inactive
same,Potency,[17],inactive
same,outcome,[2],inactive
same,outcome,[7],inactive
same,activity change % (negative = inhibition),[8],-10.8% (inactive)
same,activation,[9],1.78% (inactive)
same,Potency,[18],inactive
same,Potency,[20],inactive
COc1cc(/C=C/c2ccccc2)oc(=O)c1,outcome,[13],inactive
same,Potency,[16],inactive
same,Potency,[17],inactive
same,Potency,[3],inactive
same,max response,[4],-19.2%
same,Potency,[5],inactive
same,outcome,[7],inactive
same,activity change % (negative = inhibition),[8],-8.32% (inactive)
same,Potency,[18],inactive
CCCCCCCCCCCC(=O)O,outcome,[13],inactive
same,Potency,[14],inactive
same,Potency,[15],inactive
same,Potency,[16],inactive
same,Potency,[17],inactive
same,max response,[4],12.5%
same,Potency,[5],inactive
same,outcome,[7],inactive
same,Potency,[18],inactive
same,outcome,[19],inactive
same,Potency,[10],inactive
same,Potency,[20],inactive
same,max response,[11],-4.75% (inactive) and -1.77% (inactive)
